Only some compounds are listed: those with a hit (about 3% of all), similar ones and a draw of the others.
HIF-2a inh = blocks HIF-2a reporter activity | 786-0 RCC cells HIF-2a reporter, luciferase luminescence, overnight | inhibition, % at 18.8 µM | 360,000 tested, 0.72% active;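 active means inhibition of the luminescence signal of 40% or more relative to plate controls, in a single-dose primary screen at 18.75 µM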
KKLEB tox = reduces viability of KKLEB cystic fibrosis airway cells | KKLEB CF airway cells viability, ATPlite luminescence, overnight; stronger effect = lower value; cells stimulated with P. aeruginosa culture filtrate | activity change (cytotoxicity), % at 5 µM | 360,000 tested, 0.36% active;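 active means corrected activity change at or below -50% at 5 µM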
TRPM1 prom inh = MITF TRPM1 promoter inhibition in SK-MEL-5 cells. SK-MEL-5 TRPM1 promoter luciferase, 24 h. inhibition, % at 12.5 µM. 330,000 tested, 0.83% active;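 active means mean inhibition across replicates of 60% or more, whatever share of single replicates reaches that level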
EBV LMP1 NFkB = Epstein-Barr LMP1 NF-kappaB reporter inhibition. LMP1-induced NF-kappaB luciferase reporter cells, luminescence. inhibition, % at 12.5 µM. 350,000 tested, 0.69% active. AID 504558; in the data active means inhibition above about 41%;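 further: 0% = neutral control wells and 100% = reference inhibitor control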
CF NFkB inh = cystic fibrosis NF-kB activation inhibition | KKLEB NF-kB-GFP reporter, PAF-induced, GFP fluorescence overnight | inhibition, % at 5 µM | 360,000 tested, 0.86% active | AID 588850;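 active means at least 50% inhibition at 5 µM, scaled per plate between neutral and stimulator controls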;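 further: PAF is a Pseudomonas aeruginosa culture filtrate used as stimulus; plate controls were PAF-stimulated DMSO wells for no effect and unstimulated DMSO wells for full effect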
Peg3 promoter = reduces Peg3 promoter-driven luciferase expression in HeLa. HeLa PEG-Prom luciferase reporter, luminescence, overnight. 360,000 tested, 1.7% active. inhibition, % at 20 µM;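 active means inhibition of at least 50% at 20 µM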
Mdm2-MdmX confirm = Mdm2/MdmX (human) interaction inhibition, confirmed; shares compounds with HIF-2a inh; SaOS-2 split-luciferase Mdm2/MdmX complementation, luminescence; inhibition, % at 8 µM; 740 tested, 99% active; AID 504601;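 active means mean inhibition of the luminescence signal across two replicates at or above 26 percent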
Target sequence (O15151 whole entry, looked up): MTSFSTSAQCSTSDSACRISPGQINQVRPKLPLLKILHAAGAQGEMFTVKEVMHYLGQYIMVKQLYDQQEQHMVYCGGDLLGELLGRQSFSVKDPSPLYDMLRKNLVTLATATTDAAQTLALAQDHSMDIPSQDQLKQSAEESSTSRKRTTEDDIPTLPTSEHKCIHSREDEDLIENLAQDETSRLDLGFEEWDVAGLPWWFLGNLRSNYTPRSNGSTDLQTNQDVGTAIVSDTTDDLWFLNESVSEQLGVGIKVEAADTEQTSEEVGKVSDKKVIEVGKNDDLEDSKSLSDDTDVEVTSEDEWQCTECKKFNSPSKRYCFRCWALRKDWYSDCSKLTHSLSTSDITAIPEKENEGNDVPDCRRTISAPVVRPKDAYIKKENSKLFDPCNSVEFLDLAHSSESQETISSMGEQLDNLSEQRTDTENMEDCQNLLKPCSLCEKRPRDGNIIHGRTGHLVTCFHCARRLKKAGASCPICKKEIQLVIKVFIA
Target sequence (Q00987 whole entry, looked up): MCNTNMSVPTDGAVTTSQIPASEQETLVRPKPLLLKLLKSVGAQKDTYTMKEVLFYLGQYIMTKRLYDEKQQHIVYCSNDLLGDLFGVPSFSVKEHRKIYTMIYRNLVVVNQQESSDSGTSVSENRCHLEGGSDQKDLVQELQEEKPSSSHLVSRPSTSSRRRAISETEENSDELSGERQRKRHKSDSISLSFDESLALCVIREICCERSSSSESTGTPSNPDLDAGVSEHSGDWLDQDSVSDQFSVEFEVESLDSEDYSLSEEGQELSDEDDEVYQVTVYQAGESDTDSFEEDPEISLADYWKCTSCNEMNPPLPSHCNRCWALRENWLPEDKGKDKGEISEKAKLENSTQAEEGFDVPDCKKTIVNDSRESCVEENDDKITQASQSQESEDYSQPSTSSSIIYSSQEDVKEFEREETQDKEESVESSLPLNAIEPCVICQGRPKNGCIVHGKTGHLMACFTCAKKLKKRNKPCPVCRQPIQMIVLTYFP
HIF-2a inh conf = confirmation of HIF-2a inhibitors | shares compounds with HIF-2a inh | 1,800 tested, 56% active | 786-0 RCC cells, HIF-2a luciferase reporter luminescence, overnight | inhibition, % at 18.8 µM;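 active means mean inhibition across four replicates of at least 40 percent at the single tested concentration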
HIF-1a counter = inhibits HIF-1a reporter, a counter-screen for HIF-2a inhibitors | 1,800 tested, 72% active | MiaPaCa-2 HIF-1a luciferase reporter, desferoxamine, overnight | shares compounds with HIF-2a inh | inhibition, % at 18.8 µM | AID 651589;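 active means mean inhibition of the reporter signal across four replicates at the single tested dose of 50% or more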
Starred values were filed as active, the others as inactive.

What do the screens show for `CCOC(=O)C1CCCN(C(=O)c2ccc(-c3ccccc3)cc2)CC1` (configuration not stated)?
HIF-2a inh: 12; KKLEB tox: 17; CF NFkB inh: 2; Peg3 promoter: 18

What do the screens show for `C=CCC(Nc1ccccc1)C12C=CC(O1)C(C(=O)OC)=C2C(=O)OC` (configuration not stated)?
HIF-2a inh: 92*; KKLEB tox: -24; TRPM1 prom inh: 80*; EBV LMP1 NFkB: 9; CF NFkB inh: 38; Peg3 promoter: 92*; HIF-2a inh conf: 94*; HIF-1a counter: 98*

How did CCCc1c(C(=O)N/N=C/C2CC=CCC2)nnn1-c1nonc1N (configuration not stated) do in these assays?
HIF-2a inh: 17; KKLEB tox: 0; EBV LMP1 NFkB: -1; CF NFkB inh: -5; Peg3 promoter: 14

Results for Cc1ccc2sc(N(CCCN(C)C)C(=O)CCS(=O)(=O)c3ccccc3)nc2c1C ?
HIF-2a inh: 88*; KKLEB tox: -81*; TRPM1 prom inh: 33; EBV LMP1 NFkB: 8; CF NFkB inh: 92*; Peg3 promoter: 108*; HIF-2a inh conf: 24; HIF-1a counter: 77*

What do the screens show for `NNC(=O)CCN1CCCCC1`?
HIF-2a inh: 69*; KKLEB tox: -3; TRPM1 prom inh: -5; EBV LMP1 NFkB: 1; CF NFkB inh: -3; Peg3 promoter: -6; HIF-2a inh conf: 3; HIF-1a counter: -1

Results for CC(=O)N1CC2(CC(c3ccccc3F)=NO2)CN1c1ccc(Cl)cc1 (configuration not stated) ?
HIF-2a inh: -140; KKLEB tox: -6; EBV LMP1 NFkB: -11; CF NFkB inh: -8; Peg3 promoter: -106

Results for OCCOCCN1CCN(C2=Nc3ccccc3Sc3ccccc32)CC1 ?
HIF-2a inh: -17; KKLEB tox: -1; TRPM1 prom inh: 1; EBV LMP1 NFkB: -4; CF NFkB inh: 34; Peg3 promoter: -15

What do the screens show for `COC(=O)c1ccccc1COc1cccn2c(N(C)C(=O)CCC3CCCC3)c(C)nc12`?
HIF-2a inh: 9; KKLEB tox: -12; CF NFkB inh: 26; Peg3 promoter: 12

How did CC(=O)O[C@@H]1C[C@H]2C(C)(C)C(=O)C=C[C@]2(C)[C@H]2CC[C@@]3(C)[C@H](c4ccoc4)OC(=O)[C@H]4O[C@]43[C@@]21C do in these assays?
HIF-2a inh: 58*; KKLEB tox: 19; TRPM1 prom inh: 12; EBV LMP1 NFkB: -20; CF NFkB inh: 28; Peg3 promoter: 31; HIF-2a inh conf: 49*; HIF-1a counter: 77*

How did Cc1c([N+](=O)[O-])cnc(Sc2ccccc2)c1[N+](=O)[O-] do in these assays?
HIF-2a inh: 50*; KKLEB tox: -29; TRPM1 prom inh: 11; EBV LMP1 NFkB: -3; CF NFkB inh: 52*; Peg3 promoter: 44; HIF-2a inh conf: 48*; HIF-1a counter: 84*

Results for CNC[C@@H](C)NC[C@@H](Cc1ccccc1)NCCc1ccccc1 ?
HIF-2a inh: 4; KKLEB tox: -25; TRPM1 prom inh: -18; EBV LMP1 NFkB: -16; CF NFkB inh: -3; Peg3 promoter: -1

What do the screens show for `C[C@@H]1CN([C@@H](C)CO)C(=O)CCCn2cc(nn2)CO[C@H]1CN(C)S(=O)(=O)c1cccc(C#N)c1`?
HIF-2a inh: 12; KKLEB tox: 10; EBV LMP1 NFkB: -7; CF NFkB inh: 8; Peg3 promoter: 0

Results for Cn1c(=O)c([N+](=O)[O-])c(Cl)c2ccccc21 ?
HIF-2a inh: 97*; KKLEB tox: -50*; TRPM1 prom inh: 95*; EBV LMP1 NFkB: 14; CF NFkB inh: 72*; Peg3 promoter: 105*; HIF-2a inh conf: 83*; HIF-1a counter: 106*
